Shown are actives, neighbours in structure and some others; about 9.2% of the full set was active somewhere.
Lamin A splicing – LMNA splicing modulation | HeLa LMNA splicing GFP/RFP minigene ratio, 48 h | Potency, µM (top dose mostly 46.1 µM), inactives show top-dose ratio change, negative = inhibition, usual class: inhibitors | actives 0.01% (n = 200,000) | AID 1487; active means well fitted inhibition curve with a large enough effect in the signal ratio, with a control signal flat, not every such curve was filed as active; inconclusive means small, poorly fitted or top-dose-only effect, or effect the other way, or a change in a side signal; the % refers to the signal ratio; further: on the % scale 0 is the no-effect control and ±100 the full control effect
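S3 HeLa stable clones carrying a lamin A-EGFP splicing minigene plus DsRed2 were seeded at 600 cells/well in Opti-MEM with 2% FBS, pin-dosed and incubated 48 h at 37°C. Acumen cytometry (488 nm) gave the GFP/RFP total-intensity ratio.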
ALDH1A1 block – blocks purified human ALDH1A1 activity. P00352. Purified ALDH1A1, NADH fluorescence, propionaldehyde substrate. Potency, µM (doses to about 75.3 µM), for the others: at the top dose activity, negative = inhibition, hits mostly inhibitors. actives 7.3% (n = 220,000);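 further: plate controls were no enzyme wells and a reference inhibitor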
Target sequence (P00352 whole entry, looked up): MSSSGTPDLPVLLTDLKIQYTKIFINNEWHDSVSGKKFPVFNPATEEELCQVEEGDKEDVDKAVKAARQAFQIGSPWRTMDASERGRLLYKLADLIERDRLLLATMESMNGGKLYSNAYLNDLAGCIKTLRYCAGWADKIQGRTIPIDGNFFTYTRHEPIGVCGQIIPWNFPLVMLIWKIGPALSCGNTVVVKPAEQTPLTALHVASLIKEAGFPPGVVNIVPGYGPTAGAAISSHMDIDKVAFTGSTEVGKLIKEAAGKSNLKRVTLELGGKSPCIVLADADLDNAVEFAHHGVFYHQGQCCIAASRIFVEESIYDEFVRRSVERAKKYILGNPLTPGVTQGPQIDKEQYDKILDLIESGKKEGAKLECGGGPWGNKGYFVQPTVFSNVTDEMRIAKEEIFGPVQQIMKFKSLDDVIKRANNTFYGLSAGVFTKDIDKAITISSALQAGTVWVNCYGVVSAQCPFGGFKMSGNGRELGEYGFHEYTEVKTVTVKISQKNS
HTT aggregate – mutant huntingtin aggregation inhibition; PC12 HttQ103-GFP aggregates, Acumen cytometry, 40 h; Potency, µM (top dose mostly 46.1 µM), for the others: top-dose activity change, negative = inhibition, usual class: inhibitors; actives 1.1% (n = 220,000); AID 1688; active means well fitted curve in the direction sought with a large enough effect; inconclusive means small, poorly fitted or top-dose-only effect, or another doubt; inactive means no such curve, though single readings can be large; an effect the other way counts as inactive or inconclusive; further: on the % scale 0 is the no-effect control and ±100 the full control effect; nearly all actives have a fitted effect of over 60% in size
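Huntingtin Q103 exon 1–GFP aggregates in induced PC12 cells (100 nM tebufenozide) were quantified by cytometry from lysates, with compounds dosed in titration.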
HTT ATP protect – cytoprotection in Huntington HTT-Q103 PC12 cell model. actives 0.14% (n = 230,000). Potency, µM (top dose mostly 56.4 µM), for inactives: cytoprotection (ATP increase), most hits filed as activators. PC12 HTT-Q103 induced, cytoprotection, ATP luminescence, 40 h. AID 1471; active means well fitted curve in the direction sought with a large enough effect; inconclusive means small, poorly fitted or top-dose-only effect, or another doubt; inactive means no such curve, though single readings can be large; an effect the other way counts as inactive or inconclusive; further: % of control where 0% means no effect; nearly all actives have a fitted effect of over 45% in size
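Compounds added alongside 100 nM tebufenozide, which induces toxic Q103 huntingtin exon 1-GFP in stable PC12 cells; surviving cells quantified by luminescent ATP measurement. Medium: phenol red-free DMEM, 5% equine and 5% calf serum.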
HPGD block – HPGD (human) dehydrogenase inhibition | P15428 | Potency, µM, for inactives: at the highest dose activity change, negative = inhibition, usual class: inhibitors | purified HPGD, NADH fluorescence kinetic, PGE2 substrate | AID 894 | actives 4.3% (n = 150,000); further: on the % scale 0 is the no-effect control and ±100 the full control effect
Target sequence (P15428 whole entry, looked up): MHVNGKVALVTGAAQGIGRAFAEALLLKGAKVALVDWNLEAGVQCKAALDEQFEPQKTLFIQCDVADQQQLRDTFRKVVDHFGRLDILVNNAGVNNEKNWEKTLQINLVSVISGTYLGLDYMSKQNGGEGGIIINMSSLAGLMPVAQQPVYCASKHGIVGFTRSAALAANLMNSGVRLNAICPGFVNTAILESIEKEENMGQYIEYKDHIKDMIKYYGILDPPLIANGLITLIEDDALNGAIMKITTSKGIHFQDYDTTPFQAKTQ
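20 nM HPGD preincubated 15 min at room temperature with compound in 50 mM Tris-HCl pH 8, 0.01% Tween 20. Started with 1 mM NAD+ and 30 uM prostaglandin E2; NADH fluorescence (360/450 nm) read 5 times over 30-s intervals, last minus first.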
JMJD2E inh – blocks human JMJD2E demethylase activity. Potency, µM (highest dose often 57.1 µM), without a hit: at the top dose activity change, negative = inhibition, hits mostly inhibitors. B2RXH2. JMJD2E catalytic domain, FDH-coupled NADH fluorescence (FDH is formaldehyde dehydrogenase). AID 2147. actives 1.6% (n = 230,000);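 further: 0% = wells with enzyme and -100% = buffer wells without enzyme; nearly all actives have a fitted effect of over 50% in size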
Starred values were filed as active, the others as inactive; ? = inconclusive; nt = no result given; [ ] = another dose, or the depositor's remark. Unless noted, the call rests on the fitted dose curve; in most records, active means well fitted inhibition curve with a large enough effect (not every such curve was filed as active); inconclusive means small, poorly fitted or top-dose-only effect, or another doubt; inactive means no such curve, though single readings can be large or run the other way. Potency means the concentration at half of the fitted maximal effect.

SMILES | Lamin A splicing | ALDH1A1 block | HTT aggregate | HTT ATP protect | HPGD block | JMJD2E inh
COc1ccc(C(=O)n2c(C)c(CCO)c(=O)n2C)cc1 | ? | -1.1% | -4.0% | -54.8% | nt | -2.5%
CCC(C)(C)n1nnnc1CN1CCC(NC(=O)c2ccccc2C)CC1 | -3.2% | ? | -11.1% | 10.3%[10 µM] | -11.1% | 3.4%
S=C(NCCN1CCOCC1)N/N=C/c1ccccc1 | 14.2% | 9.1% | -1.2% | -11.3% | -1.1% | 1.8%
CCOc1ccc(C(=O)Nc2cc(-c3nc4ccccc4[nH]3)ccc2Cl)cc1[N+](=O)[O-] | 6.6% | -4.5% | 12.6µM* | -7.8%[10 µM] | ? | -7.8%
Cc1ccc(CCC(=O)Nc2ccc(S(N)(=O)=O)cc2)o1 | 5.2% | 14.1µM* | 5.4% | -8.7% | -25.5% | ?
CN(C)/C=C/c1onc(-c2c(Cl)cccc2Cl)c1C#N | -4.0%[9.22 µM] | 12.6µM* | -1.4% | 7.9% | nt | ?
Cc1cnc(CNc2ncnc3ccc(-c4ccc5c(c4)OCO5)cc23)cn1 | 7.5% | -14.5% | nt | -92.2% | nt | nt
FC(F)(F)c1cnc(Oc2ccc(-c3nnco3)cc2)c(Cl)c1 | ? | -3.1% | ? | 7.8%[10 µM] | 11.2µM* | -1.9%
COc1ccc(C2C(C(=O)N3CCN(c4ccccc4)CC3)c3ccccc3C(=O)N2C)cc1 (centres undefined) | -13.1% | 2.24µM* | -17.0% | -20.8%[10 µM] | -18.4% | -3.2%
CCN1/C(=C/C(C)=C/c2sc3ccccc3[n+]2CC)Sc2ccccc21 | nt | ? | 1.12µM* | -186.3% | nt | -12.8%
CCOC(=O)CSc1nc2ccccc2c(=O)n1-c1ccc(C(=O)NCCOC)cc1 | -5.0%[46 µM] | 0.9% | 3.4% | 13.4% | -19.6% | 2.3%
O=C(Nc1cc(S(=O)(=O)N2CCOCC2)ccc1O)c1ccc2c(c1)S(=O)(=O)c1ccccc1C2=O | -2.7%[46 µM] | 1.12µM* | 23.6% | nt | nt | -9.5%
CC1=C(\C=C/C(C)=C/C=C\C(C)=C\C(=O)Nc2ccc(O)cc2)C(C)(C)CCC1 | nt | nt | nt | 11.4%[1.9 µM] | nt | nt
Cc1cc([N+](=O)[O-])c2[nH]c(C(=O)N/N=C/c3ccccc3C(=O)O)c(-c3ccccc3)c2c1 | ? | 1.41µM* | -3.5% | ? | ? | -2.7%
COc1ccc(S(=O)(=O)N(CCc2ccccc2)CC(=O)N/N=C/c2ccc3c(c2)OCO3)cc1 | ? | ? | -12.4% | 36.5%[0.074 µM] | 22.4µM* | -2.6%
COc1cccc(/C=N/NC(=O)CSc2ccccc2C)c1O | ? | 18.5% | -7.2% | nt | -16.2% | 28.2µM*
O=C(CCc1ccccc1)NC(=S)Nc1cccc(Br)c1 | ? | ? | 9.8% | 22.8%[10 µM] | -26.5% | -1.0%
CCOC(=O)N(C)OC(=O)Nc1ccc(Cl)c(Cl)c1 | 13.5% | 3.98µM* | -29.7% | -7.3% | ? | -0.6%
COc1ccc(OC)c(CCNC(=O)c2cnn(-c3ccccc3)c2C2CCN(C(=O)OC(C)(C)C)CC2)c1 | -16.0%[46 µM] | nt | nt | nt | nt | nt
O=C(c1ccccc1Cl)N1CCC(c2nc3c(nnn3Cc3ccco3)c(=O)[nH]2)CC1 | -10.2% | 28.2µM* | 7.7% | -4.0% | 14.1µM* | -5.4%
Cc1ccc(-c2n[nH]c(=S)n2/N=C/c2ccc(C)o2)cc1 | -3.2% | ? | 4.0% | -10.4%[10 µM] | 12.6µM* | -4.8%
CCC12CN3CC(CC)(CN(C1)C3c1c(O)ccc3ccccc13)C2=O (centres undefined) | ? | ? | -31.0% | ? | -12.8% | 12.6µM*
CCc1c(C)sc(NC(=O)C2CCCCC2C(=O)O)c1C(N)=O (centres undefined) | 8.4% | 1.58µM* | -2.1% | -23.1% | 3.98µM* | ?
COc1cccc2c1CCC1CC(=O)CC[C@@]21C (some centres undefined) | ? | ? | nt | nt | -13.1% | -19.1%
O=C(NCc1cccc(C(F)(F)F)c1)c1cc(Cl)ccc1Cl | ? | 6.8% | -7.0% | 27.0%[10 µM] | 28.2µM* | -5.1%
SMILES | Lamin A splicing | ALDH1A1 block | HTT aggregate | HTT ATP protect | HPGD block | JMJD2E inh
CC(NC(=O)c1cc2ccccc2o1)C(=O)O (centres undefined) | 4.0% | 22.4µM* | 9.0% | 26.4% | -5.7% | 5.8%
CCc1c(C)nc2ncnn2c1N1CCCC(C(=O)Nc2ccc(NC(C)=O)cc2)C1 (centres undefined) | 13.6% | 12.6µM* | -8.4% | 2.5% | ? | -10.3%
O=C(OCc1nnc(-c2ccccc2)o1)c1cc2ccccc2cc1O | -3.4%[46 µM] | 3.1% | -9.3% | -33.2% | nt | -5.2%
COCCNC(=O)C1CC(=O)N(c2ccc(OC)cc2)C1c1ccc(OC)cc1 (centres undefined) | nt | -2.1% | 10.4% | -13.0% | nt | 7.8%
N#Cc1cc(C(=O)c2cc(Br)ccc2O)cn(C2CC2)c1=O | ? | 14.1µM* | ? | -26.3%[10 µM] | 17.8µM* | ?
CC(C)(C)c1ccc(-c2nnc(SCCN3C(=O)c4ccccc4C3=O)o2)cc1 | 14.5% | -14.8% | -10.7% | -64.9% | 17.8µM* | 4.1%
O=C(c1ccc(Cl)cc1)c1c[nH]c(C(=O)NNc2ccccc2)c1 | ? | 20µM* | ? | -11.9% | nt | -22.3%
CC(=O)N1CCN(C(=O)CSc2nc3c(cnn3-c3ccccc3)c(=O)[nH]2)CC1 | -0.5% | 25.1µM* | 20.8% | 2.6% | ? | 4.4%
CCOC(=O)C1(CCCc2ccccc2)CCN(C(=O)CCN2CCCCC2=O)CC1 | nt | 4.47µM* | 1.9%[9.22 µM] | 18.9%[10 µM] | nt | 5.4%
COc1ccc(-c2noc(CCC(=O)N3CCN(Cc4ccccc4)CC3)n2)cc1 | -1.1% | ? | ? | -16.7%[10 µM] | -5.1% | 0.3%
Cc1cccc(N=Cc2[nH]c3ccc(Br)c(Cl)c3c2O)c1 | 4.5% | 4.47µM* | -8.6% | 22.2%[10 µM] | 14.1µM* | 5.6%
CCc1nc(NCc2ccccn2)c2oc3ccccc3c2n1 | ? | 5.9% | 12.6µM* | -40.3%[0.074 µM] | -7.7% | ?
COc1ccc(-n2nc3c(c2NC(=O)C24CC5CC(CC(C5)C2)C4)CS(=O)C3)cc1 (centres undefined) | -6.2% | 2.82µM* | -6.0% | 0.0% | -3.0% | 8.9%
Cc1nn2c(=O)cc(COC(=O)c3cccs3)nc2s1 | 2.3%[46 µM] | nt | nt | nt | nt | nt
O=C(NCC(c1ccc2c(c1)OCO2)N1CCN(c2ccccc2)CC1)C(=O)Nc1ccccc1 (centres undefined) | 17.8%[46 µM] | nt | nt | nt | nt | nt
N#C/C(=C\c1ccc(-c2cccc([N+](=O)[O-])c2)o1)C(=O)Nc1nc(-c2cccs2)cs1 | nt | nt | -11.7%[9.22 µM] | -10.9%[10 µM] | nt | 0.6%
COc1ccc(OC)c(C2C(C(C)=O)=C(O)C(=O)N2Cc2cccnc2)c1 (centres undefined) | -4.4% | 28.2µM* | -5.0% | -8.7%[10 µM] | -11.5% | -3.6%
NSc1nc(N)c2nc(-c3ccccc3)c(-c3ccccc3)nc2n1 | nt | 14.1µM* | 21.5% | -1.3% | nt | ?
O=c1c[n+](CCCC[n+]2cc(=O)o[nH]2)[nH]o1 | nt | 3.3%[13.5 µM] | nt | -9.7%[10 µM] | -4.7% | nt
